# Compounds with a hit are over-represented: about 2.9% of the library has one in this group of screens.
# Rtt109 HAT inh: C. albicans Rtt109 histone acetyltransferase inhibition | purified Rtt109/Vps75, ThioGlo CoA-SH fluorescence, 4 h | inhibition, % at 34.9 µM | 0.16% of 330,000 active;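 active means inhibition of at least 50% in every replicate; inconclusive means best replicate reaches 50% inhibition but some replicates fall short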
# Target sequence (Q5AAJ8 whole entry, looked up): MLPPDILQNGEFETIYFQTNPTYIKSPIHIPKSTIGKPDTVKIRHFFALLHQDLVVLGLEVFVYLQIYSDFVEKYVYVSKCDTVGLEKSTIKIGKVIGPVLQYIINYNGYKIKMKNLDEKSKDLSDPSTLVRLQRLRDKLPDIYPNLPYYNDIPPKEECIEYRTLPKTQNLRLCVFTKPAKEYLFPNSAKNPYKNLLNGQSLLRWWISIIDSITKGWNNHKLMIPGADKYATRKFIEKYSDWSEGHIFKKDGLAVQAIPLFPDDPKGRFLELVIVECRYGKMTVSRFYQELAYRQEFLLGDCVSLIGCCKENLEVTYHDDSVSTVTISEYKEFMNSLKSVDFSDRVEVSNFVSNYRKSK
# Myeloid diff 2: promotes myeloid progenitor differentiation; ER-HoxA9 myeloid progenitors, lysozyme-GFP differentiation, flow cytometry; calls only at 10 µM; 1% of 360,000 active; AID 624256;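 active means normalized GFP-positive differentiation at or above the plate's own cutoff, the solvent-only control mean plus 3 SD; inconclusive means no clear call, values can overlap the other calls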;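 further: cells exposed to compound for four days before flow analysis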
# DAGLB inhibitor: blocks human DAGLB lipase activity. Q8NCG7. HEK293T DAGLB membrane lysate, EnzChek fluorogenic substrate. inhibition, % at 5.17 µM. 0.059% of 340,000 active. AID 504411; in the data active means inhibition above about 34%;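 further: 0% = enzyme with vehicle and 100% = wells lacking enzyme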
# ABHD5 PLIN5 PPI: inhibitors of human ABHD5-perilipin-5 interaction; Q00G26+Q8WTS1; Split G. princeps luciferase complementation, luminescence, 4 h; inhibition, % at 4 µM; 0.78% of 360,000 active;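 active means inhibition above the mean inhibition across every tested compound plus 3 SD, cut at about 22% in these data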;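 further: 0% = DMSO only wells and the 100% control is not disclosed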
# Cardio protect: myocardial damage modulation in H9c2 cells; H9c2 cardiomyocytes, H2O2 injury protection, ATPLite, 2 h; 0.63% of 360,000 active; AID 588492; protection from H2O2 cell death, % at 20 µM;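 active means compounds giving at least 50% protection of heart cells from peroxide-induced death in the single-dose screen, raw or plate-pattern-corrected value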;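 further: 0% = DMSO wells with peroxide and 100% = DMSO wells without peroxide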
# HGIII-sPLA2 inh: Inhibits HGIII-sPLA2 liposome hydrolysis, primary screen | Q9NZ20 | QFRET BODIPY PC-A2 liposome hydrolysis, fluorescence | inhibition, % at 12.2 µM | 0.56% of 370,000 active | AID 743126;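 active means inhibition above mean plus 3 SD of compounds lying within the high and low control bounds, cut at about 19% in these data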;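 further: 0% = median of test compound wells and 100% = no enzyme DMSO wells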
# The depositor's hits bear a star; i = inactive; ? = inconclusive; / = no result given; + = active, no number.
SMILES,Rtt109 HAT inh,Myeloid diff 2,DAGLB inhibitor,ABHD5 PLIN5 PPI,Cardio protect,HGIII-sPLA2 inh
Cc1ccccc1N(C(=O)c1csnn1)C(C(=O)NC1CCCCC1)c1ccncc1 (centres undefined),14,+,-2,4,3,-5
Cc1ccc(C2(C)NC(=O)N(CC(=O)Nc3ccccc3N3CCCC3)C2=O)cc1 (centres undefined),6,i,3,-10,0,/
Cc1ccc(O)c(C(=O)CC(=O)c2ccc(C(C)(C)C)cc2)c1,-19,i,-4,6,57*,2
COC(=O)c1ccc(CSc2nc3c(c(=O)n2-c2ccc(Br)cc2)SCC3)o1,-1,+,-4,14,4,6
CC(=O)Nc1c2c(nn1-c1ccc(C)cc1)CS(=O)(=O)C2,-10,i,2,1,5,8
CCOc1ccc(NCc2cc3c(C(C)(C)C)nn(-c4ccccc4)c3[nH]c2=O)cc1,7,i,9,1,58*,-24
Cn1c(CNC(=O)c2ccco2)nnc1SCC(=O)Nc1ccc(Cl)cc1,2,i,0,-11,-1,6
CCCCCCSc1cccc(-c2nc3ccc(Cl)cn3c2NCCCC)c1,0,i,0,-9,-7,6
CC[C@H]1c2[nH]c3ccccc3c2C[C@@H]2C(=O)N(c3ccc(F)cc3)C(=O)N21,8,+,0,2,-8,-28
O=C1N(Cc2cccc(Cl)c2)C[C@@H]2C[C@@H](c3c[nH]c4ccccc34)N3CCC[C@@]123,-3,+,-2,2,-8,-16
COc1ccc(C2C(C#N)=C(N)SC(N)=C2C#N)cc1OC,1,+,-6,-12,5,-14
O=C(C[n+]1cccc(/C=N/O)c1)N(Cc1ccccc1)Cc1ccccc1,-6,i,-2,1,5,-32
COc1ccc(Cc2c(-c3ccccc3)nc3ccc(Cl)cn23)c(C)c1,/,i,/,-7,2,-6
CC(C)(C)c1nn(-c2ccccc2)c2[nH]c(=O)c(C=O)cc12,-5,i,12,5,57*,-3
Cc1ccc(C)c(NC(=O)C(=O)NCc2ccccn2)c1,/,i,0,4,0,8
CCCc1ncc(C[n+]2ccccc2C)c(N)n1,-7,i,4,-2,4,3
CCN(C(=O)COC(=O)C1COc2ccccc2O1)c1c(N)n(Cc2ccccc2)c(=O)[nH]c1=O (centres undefined),-19,i,0,-6,-5,7
O=C(/C=C/c1cccc([N+](=O)[O-])c1)Nc1cccc(NC(=O)c2cccs2)c1,-16,i,3,-4,81*,-18
Cc1ccc2[nH]c3c(c2c1)CN(C(=O)CN1CC(C)OC(C)C1)CC3 (centres undefined),-16,+,-4,2,1,-15
COC(=O)[C@@]1(Cc2ccc(F)cc2)[C@H]2C(CC(=O)C(=O)N3CCCC3)C(=O)C[C@H]2CN1C(=O)c1ccccc1 (some centres undefined),/,i,/,18,/,-19
O=C(CNC(=O)C1COc2ccccc2O1)N/N=C/c1ccc(O)cc1O (centres undefined),1,i,5,-7,63*,-19
COc1ccccc1CNC(=S)Nc1ccc(F)cc1,5,i,-2,-5,-1,12
CS(=O)(=O)N(CC(=O)NCCC1=CCCCC1)C1CCCCC1,3,i,2,-1,-5,4
COc1ccc(-c2cc(=O)oc3c(C)c(OC(C)C(=O)Nc4ccc(CN5CCOCC5)cc4)ccc23)cc1 (centres undefined),7,+,-6,1,7,-6
C/C(=N\NC(=O)c1cc(C2CC2)nc2ccccc12)c1ccc(O)cc1O,10,?,3,12,51*,8
SMILES,Rtt109 HAT inh,Myeloid diff 2,DAGLB inhibitor,ABHD5 PLIN5 PPI,Cardio protect,HGIII-sPLA2 inh
Oc1c(Br)cc(Cl)cc1C=Nc1ccccc1Br,-11,i,10,0,72*,1
COc1cc(C2c3[nH]c4ccccc4c3C[C@H]3C(=O)N(CCO)CC(=O)N23)cc(OC)c1OC (some centres undefined),-6,/,2,0,10,-2
C/C(=N\NC(=O)c1ccccc1-n1cccc1)c1ccccn1,/,?,-2,-7,69*,-22
CCOC(=O)c1[nH]cnc1C(=O)NC(C)C,3,i,-1,-1,10,4
CCCN(C(=O)CSc1n[nH]c(-c2ccc(OC)cc2)n1)c1c(N)n(Cc2ccccc2)c(=O)[nH]c1=O,14,+,1,14,-9,-4
O=[N+]([O-])c1cccc(SSc2cccc([N+](=O)[O-])c2)c1,-6,i,-5,36*,-27,1
C[N+]1=C(/C=C/Nc2ccccc2Cl)C(C)(C)c2ccccc21,-15,i,-1,-5,-22,11
O=C(C[C@H]1C[C@H](C(=O)N2CCOCC2)[C@@]2(CCC3CCCC3)c3[nH]c4cc(-c5ccco5)ccc4c3CCN2C1=O)NCCC1=CCCCC1,-1,i,6,18,1,/
Cc1cc(Cl)c(S(=O)(=O)N2CCCC2)cc1OCC(N)=O,50*,i,1,14,-3,-1
Nc1ccc(Cn2ccc3c4c(N)nc(N)nc4ccc32)cc1,-2,?,-2,1,-14,22*
COC(=O)c1ccc(C2c3[nH]c4ccccc4c3C[C@H]3C(=O)N(C4CC4)CC(=O)N23)cc1 (some centres undefined),-12,i,-2,1,23,-8
O=C(CN(CC1CCCO1)C(=O)CNS(=O)(=O)c1ccccc1)NCc1ccco1 (centres undefined),-2,i,0,4,2,2
O=C(NCCN1CCCCC1)Nc1ccc([N+](=O)[O-])cc1,51*,i,-3,9,6,-5
COc1cccc(CN2C(=O)[C@H]3Cc4c([nH]c5ccccc45)C(C)(C)N3C2=O)c1,12,i,3,-4,7,-22
COc1cc(C=c2c3ccccc3n3c2cc(-c2ccccc2)[n+]3C)cc(OC)c1OC,7,i,3,-28,-18,14
CCNS(=O)(=O)c1ccc(CCC(=O)N2CCN(c3ccccc3)CC2)cc1,9,i,-1,-4,4,-3
CCCN(CCC)S(=O)(=O)c1ccc(C(=O)Nc2nnc(-c3cc(OC)cc(OC)c3)o2)cc1,5,?,-1,-3,54*,/
Cc1ccc(C(=O)CSc2ncnc3sc4c(c23)CCCC4)cc1,1,i,0,0,-10,-1
CC(C)(C)C(=O)/C=c1\s/c(=C\c2ccc(-c3ccc([N+](=O)[O-])cc3)o2)c(=O)n1CC(=O)NC(N)=O,-1,+,-85,1,52*,-15
COc1ccc(N2CCN(CCNC(=O)Nc3ccc([N+](=O)[O-])cc3OC)CC2)cc1,2,i,3,-1,-5,1
COc1cccc(N(CC(=O)NC2CCCC2)C(=O)CCC(=O)Nc2cc(C)on2)c1,4,+,0,-9,2,-1

# Compound activity as filed in PubChem BioAssay.
